Experiments:
[1] = biological target: T1, Muscle, skeletal receptor tyrosine-protein kinase (Homo sapiens) (UniProt O15146); conditions: at 1 µM
T1 sequence (whole entry): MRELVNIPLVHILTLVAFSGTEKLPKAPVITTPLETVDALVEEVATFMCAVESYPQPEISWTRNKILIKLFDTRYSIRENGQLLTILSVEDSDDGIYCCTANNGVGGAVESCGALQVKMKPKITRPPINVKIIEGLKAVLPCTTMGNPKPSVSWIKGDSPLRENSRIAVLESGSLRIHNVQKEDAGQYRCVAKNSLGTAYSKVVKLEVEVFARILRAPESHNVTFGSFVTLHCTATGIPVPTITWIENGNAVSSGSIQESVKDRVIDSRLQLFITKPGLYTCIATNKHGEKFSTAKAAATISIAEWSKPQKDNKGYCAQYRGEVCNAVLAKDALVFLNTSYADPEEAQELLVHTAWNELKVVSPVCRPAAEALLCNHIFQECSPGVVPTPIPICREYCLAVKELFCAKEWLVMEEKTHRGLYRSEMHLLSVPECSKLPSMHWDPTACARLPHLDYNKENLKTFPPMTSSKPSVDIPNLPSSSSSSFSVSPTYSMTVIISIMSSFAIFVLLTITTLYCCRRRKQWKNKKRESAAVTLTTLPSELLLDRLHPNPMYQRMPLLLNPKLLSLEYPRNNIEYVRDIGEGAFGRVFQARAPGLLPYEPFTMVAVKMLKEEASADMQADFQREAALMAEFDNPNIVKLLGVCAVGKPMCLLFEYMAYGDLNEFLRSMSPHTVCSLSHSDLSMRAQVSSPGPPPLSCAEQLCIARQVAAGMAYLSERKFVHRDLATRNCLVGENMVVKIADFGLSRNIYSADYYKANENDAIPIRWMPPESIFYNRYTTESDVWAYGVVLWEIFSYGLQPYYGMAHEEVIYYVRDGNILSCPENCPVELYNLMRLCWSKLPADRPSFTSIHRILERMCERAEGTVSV

[2] = biological target: T1, Muscle, skeletal receptor tyrosine-protein kinase (Homo sapiens); conditions: at 10 µM
[3] = biological target: T2, Serine/threonine-protein kinase Nek11 (Homo sapiens) (UniProt Q8NG66); conditions: at 1 µM
T2 sequence (whole entry): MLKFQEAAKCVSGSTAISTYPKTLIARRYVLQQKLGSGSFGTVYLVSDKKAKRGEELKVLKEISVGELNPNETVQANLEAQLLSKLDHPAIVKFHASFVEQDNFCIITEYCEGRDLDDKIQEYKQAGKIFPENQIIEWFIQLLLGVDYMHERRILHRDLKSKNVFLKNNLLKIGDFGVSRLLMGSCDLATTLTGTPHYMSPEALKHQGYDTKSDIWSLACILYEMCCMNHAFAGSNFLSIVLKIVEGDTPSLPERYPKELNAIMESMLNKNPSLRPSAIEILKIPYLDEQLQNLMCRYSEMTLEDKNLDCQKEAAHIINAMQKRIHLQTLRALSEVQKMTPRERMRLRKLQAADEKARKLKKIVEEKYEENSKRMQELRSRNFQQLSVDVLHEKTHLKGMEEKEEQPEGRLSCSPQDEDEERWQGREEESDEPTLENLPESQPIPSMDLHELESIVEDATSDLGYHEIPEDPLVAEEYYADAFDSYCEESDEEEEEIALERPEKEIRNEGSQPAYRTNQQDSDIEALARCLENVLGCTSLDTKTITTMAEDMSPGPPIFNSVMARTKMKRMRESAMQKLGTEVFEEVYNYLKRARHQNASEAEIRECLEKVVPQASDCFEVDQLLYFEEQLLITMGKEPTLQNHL

[4] = biological target: T2, Serine/threonine-protein kinase Nek11 (Homo sapiens); conditions: at 10 µM
[5] = biological target: T3, Serine/threonine-protein kinase Nek2 (Homo sapiens) (UniProt P51955); conditions: at 1 µM
T3 sequence (whole entry): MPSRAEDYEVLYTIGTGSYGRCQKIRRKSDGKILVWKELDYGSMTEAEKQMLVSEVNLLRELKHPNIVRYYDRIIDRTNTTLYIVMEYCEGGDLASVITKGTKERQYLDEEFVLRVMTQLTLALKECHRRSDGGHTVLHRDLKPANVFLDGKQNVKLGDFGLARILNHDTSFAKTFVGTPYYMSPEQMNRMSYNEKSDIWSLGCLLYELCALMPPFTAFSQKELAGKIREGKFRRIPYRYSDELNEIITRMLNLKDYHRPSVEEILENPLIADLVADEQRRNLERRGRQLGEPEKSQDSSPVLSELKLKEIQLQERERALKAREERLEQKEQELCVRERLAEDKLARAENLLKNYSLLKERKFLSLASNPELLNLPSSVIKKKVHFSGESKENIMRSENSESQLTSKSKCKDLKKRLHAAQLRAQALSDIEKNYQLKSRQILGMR

[6] = biological target: T3, Serine/threonine-protein kinase Nek2 (Homo sapiens); conditions: at 10 µM
[7] = biological target: T4, Serine/threonine-protein kinase Nek3 (Homo sapiens) (UniProt P51956); conditions: at 1 µM
T4 sequence (whole entry): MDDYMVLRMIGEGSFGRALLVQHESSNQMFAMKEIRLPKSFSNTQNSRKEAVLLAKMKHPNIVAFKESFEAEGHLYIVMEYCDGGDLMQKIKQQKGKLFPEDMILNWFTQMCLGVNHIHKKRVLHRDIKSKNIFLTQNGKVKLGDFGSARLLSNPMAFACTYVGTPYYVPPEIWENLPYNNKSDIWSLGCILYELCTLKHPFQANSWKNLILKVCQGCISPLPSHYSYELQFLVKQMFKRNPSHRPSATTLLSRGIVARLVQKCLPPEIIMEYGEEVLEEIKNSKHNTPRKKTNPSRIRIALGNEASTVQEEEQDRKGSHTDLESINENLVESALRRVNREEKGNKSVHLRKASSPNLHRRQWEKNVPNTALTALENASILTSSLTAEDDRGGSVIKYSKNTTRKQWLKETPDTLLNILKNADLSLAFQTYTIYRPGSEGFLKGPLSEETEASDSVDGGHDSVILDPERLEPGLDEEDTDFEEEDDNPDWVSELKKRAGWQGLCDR

[8] = biological target: T4, Serine/threonine-protein kinase Nek3 (Homo sapiens); conditions: at 10 µM
[9] = biological target: Serine/threonine-protein kinase tousled-like 2 (Homo sapiens) (UniProt Q86UE8); conditions: at 1 µM
[10] = biological target: Serine/threonine-protein kinase tousled-like 2 (Homo sapiens) (UniProt Q86UE8); conditions: at 10 µM
[11] = biological target: T5, Testis-specific serine/threonine-protein kinase 1 (Homo sapiens) (UniProt Q9BXA7); conditions: at 1 µM
T5 sequence (whole entry): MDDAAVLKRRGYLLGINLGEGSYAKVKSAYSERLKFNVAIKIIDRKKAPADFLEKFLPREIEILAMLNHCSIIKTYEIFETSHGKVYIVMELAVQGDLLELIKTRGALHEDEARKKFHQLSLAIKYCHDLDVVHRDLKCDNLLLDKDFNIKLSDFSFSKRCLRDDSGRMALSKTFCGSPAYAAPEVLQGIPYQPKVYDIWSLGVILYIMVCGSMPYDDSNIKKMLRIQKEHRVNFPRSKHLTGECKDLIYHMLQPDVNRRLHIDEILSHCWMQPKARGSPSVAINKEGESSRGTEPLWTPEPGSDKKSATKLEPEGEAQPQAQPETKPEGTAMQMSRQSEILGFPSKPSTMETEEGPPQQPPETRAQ

[12] = biological target: T5, Testis-specific serine/threonine-protein kinase 1 (Homo sapiens); conditions: at 10 µM
[13] = biological target: T6, Testis-specific serine/threonine-protein kinase 2 (Homo sapiens) (UniProt Q96PF2); conditions: at 10 µM
T6 sequence (whole entry): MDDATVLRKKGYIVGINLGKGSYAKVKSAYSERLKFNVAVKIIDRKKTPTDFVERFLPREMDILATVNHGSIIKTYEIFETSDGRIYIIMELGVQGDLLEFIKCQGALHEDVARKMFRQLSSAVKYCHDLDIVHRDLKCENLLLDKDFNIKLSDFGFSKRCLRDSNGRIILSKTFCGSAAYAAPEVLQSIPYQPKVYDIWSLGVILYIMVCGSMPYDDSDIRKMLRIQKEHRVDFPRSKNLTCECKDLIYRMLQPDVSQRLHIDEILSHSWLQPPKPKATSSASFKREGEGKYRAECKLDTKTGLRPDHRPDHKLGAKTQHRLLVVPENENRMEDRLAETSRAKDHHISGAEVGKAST

[14] = biological target: T7, Tyrosine-protein kinase Tec (Homo sapiens) (UniProt P42680); conditions: at 1 µM
T7 sequence (whole entry): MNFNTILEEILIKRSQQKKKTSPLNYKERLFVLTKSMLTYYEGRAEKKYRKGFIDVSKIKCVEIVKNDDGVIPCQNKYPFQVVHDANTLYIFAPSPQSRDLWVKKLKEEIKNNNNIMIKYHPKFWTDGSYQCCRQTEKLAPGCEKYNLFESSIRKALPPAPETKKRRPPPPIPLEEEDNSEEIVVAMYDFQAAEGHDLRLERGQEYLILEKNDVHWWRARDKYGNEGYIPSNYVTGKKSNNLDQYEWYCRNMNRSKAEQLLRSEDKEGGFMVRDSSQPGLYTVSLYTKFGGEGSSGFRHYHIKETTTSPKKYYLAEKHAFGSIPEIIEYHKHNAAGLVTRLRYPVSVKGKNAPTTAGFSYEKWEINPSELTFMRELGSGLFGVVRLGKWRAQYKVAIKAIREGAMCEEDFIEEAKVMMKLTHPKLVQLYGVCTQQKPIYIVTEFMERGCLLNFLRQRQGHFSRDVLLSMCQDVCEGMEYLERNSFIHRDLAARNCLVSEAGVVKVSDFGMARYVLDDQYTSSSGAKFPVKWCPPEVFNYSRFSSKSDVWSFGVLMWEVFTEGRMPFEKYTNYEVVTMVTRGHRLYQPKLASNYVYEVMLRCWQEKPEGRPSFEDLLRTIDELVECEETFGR

[15] = biological target: T7, Tyrosine-protein kinase Tec (Homo sapiens); conditions: at 10 µM
[16] = biological target: Angiopoietin-1 receptor (Homo sapiens) (UniProt Q02763); conditions: at 1 µM
[17] = biological target: Angiopoietin-1 receptor (Homo sapiens) (UniProt Q02763); conditions: at 10 µM
[18] = biological target: High affinity nerve growth factor receptor (Homo sapiens) (UniProt P04629); conditions: at 1 µM
[19] = biological target: High affinity nerve growth factor receptor (Homo sapiens) (UniProt P04629); conditions: at 10 µM
[20] = biological target: BDNF/NT-3 growth factors receptor (Homo sapiens) (UniProt Q16620); conditions: at 1 µM
Chain of BDNF/NT-3 growth factors receptor (Homo sapiens) (Q16620 32-822 limits assumed): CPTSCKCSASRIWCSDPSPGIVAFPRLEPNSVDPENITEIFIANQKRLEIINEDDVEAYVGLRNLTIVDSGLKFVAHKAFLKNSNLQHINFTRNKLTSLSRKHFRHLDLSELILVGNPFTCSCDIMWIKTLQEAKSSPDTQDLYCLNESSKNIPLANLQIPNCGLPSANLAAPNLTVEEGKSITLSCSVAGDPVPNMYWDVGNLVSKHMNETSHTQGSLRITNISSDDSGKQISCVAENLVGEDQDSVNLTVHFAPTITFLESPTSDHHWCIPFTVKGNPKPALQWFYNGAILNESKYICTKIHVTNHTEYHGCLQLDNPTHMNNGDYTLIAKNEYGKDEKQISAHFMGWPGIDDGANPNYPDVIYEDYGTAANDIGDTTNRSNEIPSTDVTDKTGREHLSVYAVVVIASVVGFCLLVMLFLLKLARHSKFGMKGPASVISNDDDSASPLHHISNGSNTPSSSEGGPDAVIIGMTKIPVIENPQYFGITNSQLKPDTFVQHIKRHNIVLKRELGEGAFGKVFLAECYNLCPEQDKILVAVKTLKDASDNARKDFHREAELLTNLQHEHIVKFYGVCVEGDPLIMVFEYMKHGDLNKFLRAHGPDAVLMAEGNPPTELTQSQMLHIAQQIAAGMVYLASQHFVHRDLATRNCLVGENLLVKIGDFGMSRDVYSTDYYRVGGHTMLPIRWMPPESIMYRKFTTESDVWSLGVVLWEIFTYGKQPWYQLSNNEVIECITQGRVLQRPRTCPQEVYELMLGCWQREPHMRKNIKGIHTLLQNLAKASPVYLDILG

Chain of High affinity nerve growth factor receptor (Homo sapiens) (P04629 33-796 limits assumed): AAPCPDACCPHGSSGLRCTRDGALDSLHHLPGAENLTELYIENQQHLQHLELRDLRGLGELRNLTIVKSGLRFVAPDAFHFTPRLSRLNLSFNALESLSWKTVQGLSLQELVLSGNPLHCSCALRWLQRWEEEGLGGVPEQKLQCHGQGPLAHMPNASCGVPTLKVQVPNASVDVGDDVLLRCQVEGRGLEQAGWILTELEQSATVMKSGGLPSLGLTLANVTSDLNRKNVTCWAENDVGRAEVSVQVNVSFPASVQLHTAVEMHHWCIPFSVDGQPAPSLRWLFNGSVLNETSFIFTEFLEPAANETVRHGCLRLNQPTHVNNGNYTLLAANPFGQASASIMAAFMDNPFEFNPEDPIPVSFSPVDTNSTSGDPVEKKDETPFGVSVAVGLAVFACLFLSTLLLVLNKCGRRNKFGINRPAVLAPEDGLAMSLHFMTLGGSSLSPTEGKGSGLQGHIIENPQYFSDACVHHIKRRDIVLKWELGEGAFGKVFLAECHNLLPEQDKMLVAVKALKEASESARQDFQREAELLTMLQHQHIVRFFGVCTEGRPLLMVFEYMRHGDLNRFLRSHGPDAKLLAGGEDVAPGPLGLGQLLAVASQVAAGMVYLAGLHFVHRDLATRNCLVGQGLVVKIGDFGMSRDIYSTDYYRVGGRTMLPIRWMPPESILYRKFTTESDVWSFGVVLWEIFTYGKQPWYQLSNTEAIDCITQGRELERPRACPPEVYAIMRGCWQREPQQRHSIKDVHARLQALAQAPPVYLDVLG
Chain of Angiopoietin-1 receptor (Homo sapiens) (Q02763 whole entry): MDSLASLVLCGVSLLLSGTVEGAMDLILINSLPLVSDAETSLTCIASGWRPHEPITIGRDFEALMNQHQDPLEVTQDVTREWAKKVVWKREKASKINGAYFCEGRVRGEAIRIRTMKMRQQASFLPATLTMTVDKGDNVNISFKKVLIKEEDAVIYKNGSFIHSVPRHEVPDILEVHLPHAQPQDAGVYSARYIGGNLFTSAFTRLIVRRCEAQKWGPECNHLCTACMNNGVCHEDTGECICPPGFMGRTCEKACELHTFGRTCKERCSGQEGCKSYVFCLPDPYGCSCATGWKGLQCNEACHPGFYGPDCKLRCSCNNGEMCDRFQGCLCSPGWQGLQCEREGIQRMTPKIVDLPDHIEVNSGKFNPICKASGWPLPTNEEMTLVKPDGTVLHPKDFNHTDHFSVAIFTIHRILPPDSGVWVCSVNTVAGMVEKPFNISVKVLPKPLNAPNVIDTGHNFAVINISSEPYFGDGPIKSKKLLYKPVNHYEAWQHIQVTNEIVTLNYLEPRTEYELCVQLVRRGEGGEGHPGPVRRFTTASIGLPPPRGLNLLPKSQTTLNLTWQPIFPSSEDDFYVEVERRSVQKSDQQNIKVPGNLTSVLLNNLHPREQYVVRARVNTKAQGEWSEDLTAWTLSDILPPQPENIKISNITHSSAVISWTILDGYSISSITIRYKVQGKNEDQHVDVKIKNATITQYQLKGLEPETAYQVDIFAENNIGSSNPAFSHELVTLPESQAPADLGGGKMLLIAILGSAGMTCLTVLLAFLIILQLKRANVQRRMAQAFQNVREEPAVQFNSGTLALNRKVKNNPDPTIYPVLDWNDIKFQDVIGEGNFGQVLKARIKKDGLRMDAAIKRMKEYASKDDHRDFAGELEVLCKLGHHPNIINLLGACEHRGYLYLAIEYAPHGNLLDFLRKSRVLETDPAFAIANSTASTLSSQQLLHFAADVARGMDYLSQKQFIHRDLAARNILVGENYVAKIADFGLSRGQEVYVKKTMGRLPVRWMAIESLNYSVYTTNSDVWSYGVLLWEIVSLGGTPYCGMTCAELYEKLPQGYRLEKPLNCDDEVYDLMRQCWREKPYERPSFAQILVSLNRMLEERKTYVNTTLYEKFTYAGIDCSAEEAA
Chain of Serine/threonine-protein kinase tousled-like 2 (Homo sapiens) (Q86UE8 whole entry, looked up): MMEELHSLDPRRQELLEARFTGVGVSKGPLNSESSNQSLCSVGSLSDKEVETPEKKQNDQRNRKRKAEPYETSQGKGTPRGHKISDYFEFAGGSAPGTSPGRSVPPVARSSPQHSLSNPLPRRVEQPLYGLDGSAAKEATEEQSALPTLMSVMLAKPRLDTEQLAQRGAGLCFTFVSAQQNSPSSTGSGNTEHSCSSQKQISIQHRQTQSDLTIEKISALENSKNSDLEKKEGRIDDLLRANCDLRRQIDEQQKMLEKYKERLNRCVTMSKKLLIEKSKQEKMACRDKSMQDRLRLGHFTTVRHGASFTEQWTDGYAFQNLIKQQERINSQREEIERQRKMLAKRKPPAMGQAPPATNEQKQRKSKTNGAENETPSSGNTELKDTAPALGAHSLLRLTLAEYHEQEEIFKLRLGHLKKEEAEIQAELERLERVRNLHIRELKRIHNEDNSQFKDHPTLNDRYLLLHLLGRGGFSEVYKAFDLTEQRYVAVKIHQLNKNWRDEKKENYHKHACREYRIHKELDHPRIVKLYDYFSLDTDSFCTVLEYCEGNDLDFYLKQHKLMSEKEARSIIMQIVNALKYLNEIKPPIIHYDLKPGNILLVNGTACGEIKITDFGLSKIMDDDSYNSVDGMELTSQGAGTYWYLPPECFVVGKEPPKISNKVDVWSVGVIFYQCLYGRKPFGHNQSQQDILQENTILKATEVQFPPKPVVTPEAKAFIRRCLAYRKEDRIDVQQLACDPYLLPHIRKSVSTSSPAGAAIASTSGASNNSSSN

Structure (SMILES) | residual activity [1] [%] | residual activity [2] [%] | residual activity [3] [%] | residual activity [4] [%] | residual activity [5] [%] | residual activity [6] [%] | residual activity [7] [%] | residual activity [8] [%] | residual activity [9] [%] | residual activity [10] [%] | residual activity [11] [%] | residual activity [12] [%] | residual activity [13] [%] | residual activity [14] [%] | residual activity [15] [%] | residual activity [16] [%] | residual activity [17] [%] | residual activity [18] [%] | residual activity [19] [%] | residual activity [20] [%]
COc1cc2ncnc(N3CCN(C(=O)Nc4ccc(Oc5ccccc5)cc4)CC3)c2cc1OC | 71 | 49 | 110 | 115 | 81 | 82 | 110 | 87 | 88 | 88 | 88 | 76 | 117 | 83 | 98 | 69 | 69 | 71 | 30 | 39
O=C1Nc2cc(Br)ccc2/C1=C1/Nc2ccccc2/C1=N\O | 80 | 84 | 69 | 45 | 89 | 86 | 65 | 70 | 81 | 48 | 86 | 90 | 62 | 15 | 13 | 67 | 79 | 0 | 0 | -1
CCN(CC)CCCCN1c2ccccc2Oc2ccc(Cl)cc21 | 129 | 97 | 80 | 113 | 85 | 112 | 110 | 111 | 111 | 91 | 105 | 102 | 98 | 92 | 78 | 105 | 71 | 90 | 101 | 107
N#C/C(=C(\N)Sc1ccc(N)cc1)c1ccccc1C(F)(F)F | 86 | 84 | 64 | 68 | 93 | 91 | 75 | 103 | 98 | 93 | 99 | 82 | 67 | 93 | 63 | 111 | 87 | 90 | 85 | 78
CCC(=O)Nc1ccc2ncnc(Nc3cccc(Br)c3)c2c1 | 96 | 84 | 84 | 92 | 73 | 99 | 109 | 98 | 103 | 92 | 93 | 90 | 102 | 86 | 90 | 81 | 70 | 97 | 96 | 77
O=c1c2ccccc2[nH]c(=S)n1CCN1CCC(=C(c2ccc(F)cc2)c2ccc(F)cc2)CC1 | 116 | 91 | 106 | 98 | 86 | 106 | 104 | 42 | 104 | 94 | 101 | 86 | 70 | 94 | 44 | 87 | 59 | 82 | 87 | 44
Oc1ccc(-c2nc(-c3ccc(F)cc3)c(-c3ccncc3)[nH]2)cc1 | 92 | 77 | 85 | 66 | 127 | 99 | 85 | 104 | 112 | 100 | 112 | 83 | 113 | 87 | 55 | 109 | 49 | 107 | 83 | 99
